Results on ten compounds are retold here after PubChem BioAssay.

A short description of assay [1]: modulation of C. elegans fzo-1 (AID 1259413).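 Further: fzo-1 mutant C. elegans worms in liquid wells.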 The conditions noted are these: C. elegans fzo-1 modulator screen, mean read-out; stronger effect = higher value.
Assay [2] can be described thus: differential killing of epithelial or mesenchymal cells, primary screen, imaging, PC-3E GFP, TEM4-18 mCherry, co-culture (AID 1345086;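 active means compounds killing one labelled cell type while sparing the other, by normalised counts and ratio limits, not self-fluorescent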;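 on all read-outs here: cells exposed to compound for 72 h before imaging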;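 on red/green cell ratio (normalised): normalised mesenchymal count divided by normalised epithelial count so high means epithelial killing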). The conditions noted are these: imaging cell counts, at 1 µM; for red/green cell ratio (normalised): actives lie on both sides, counts scaled to control wells, 1 = unselective.
Assay [3] relates to Aerobactin synthetase IucA (Klebsiella pneumoniae). The experiment in a line: IucA aerobactin synthetase inhibitors, biochemical, Tocris library, absorbance (AID 1345561).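 Further: 100% = enzyme without compound and 0% = no enzyme.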 The conditions noted are these: purified IucA enzyme assay, absorbance (OD) read-out; stronger effect = lower value;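 tested at 8 µM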.
Assay [4] is described as follows: growth inhibition of DIPG glioma cells, dose response, cell-based, SU-DIPG-XVII, MIPE5.0, CellTiter-Glo, qHTS (AID 1347060; cut-off not given, nearly all actives have AC50 up to about 26 µM). The conditions noted are these: SU-DIPG-XVII viability, CellTiter-Glo ATP luminescence. (In general: ATP-based viability assays read luminescence as a measure of living cells.)
The nature of assay [5]: growth inhibition of DIPG glioma cells, dose response, cell-based, SU-DIPG-XIII, MIPE4.0, CellTiter-Glo, qHTS (AID 1347061; cut-off not given, nearly all actives have AC50 up to about 37 µM;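 further: cells exposed to compound for 48 hours before readout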). The conditions noted are these: SU-DIPG-XIII viability, CellTiter-Glo ATP luminescence.
Assay [6] is described as follows: growth inhibition of DIPG glioma cells, dose response, cell-based, JHH-DIPG-1, MIPE4.0, CellTiter-Glo, qHTS (AID 1347062; cut-off not given, nearly all actives have AC50 up to about 27 µM). The note with it: JHH-DIPG-1 viability, CellTiter-Glo ATP luminescence.
Assay [7] can be described thus: growth inhibition of DIPG glioma cells, dose response, cell-based, SU-DIPG-IV, MIPE4.0, CellTiter-Glo, qHTS (AID 1347063; cut-off not given, nearly all actives have AC50 up to about 30 µM;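 further: compound exposure lasted 48 hours before the viability readout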). The conditions noted are these: SU-DIPG-IV viability, CellTiter-Glo ATP luminescence.
The nature of assay [8]: growth inhibition of DIPG glioma cells, dose response, cell-based, SU-DIPG-XIII, MIPE5.0, CellTiter-Glo, qHTS (AID 1347064; cut-off not given, nearly all actives have AC50 up to about 23 µM). The note with it: SU-DIPG-XIII viability, CellTiter-Glo ATP luminescence.
Where [9] appears, read: measured here: epithelial PC-3E GFP cell survival.
Setting [10] is: measured here: mesenchymal TEM4-18 mCherry cell survival.

By remaining activity is commonly meant the signal under treatment as a percentage of the control signal.

Where “and” joins values, the source holds several entries; their conditions need not be identical. Equal entries are not always repeated. Inconclusive results are not listed. Calls of active or inactive are those of the source. Unless noted, how the calls were made is not given here.

Regarding `OCc1cc(C(O)CNCCCCCCOCCCCc2ccccc2)ccc1O` (stereo unspecified), the mean signal in assay [1] was 253 (inactive). For the same compound, the red/green cell ratio (normalised) in assay [2] is 1.18 (inactive). The normalised cell number in assay [2] (setting [9]) amounted to 0.82; in assay [2] (setting [10]) it was 0.97. Further, the remaining activity in assay [3] is 115% (inactive).

For the compound `C[C@H]1COc2c(C3(N)CC3)c(F)cc3c(=O)c(C(=O)O)cn1c23`, the mean signal in assay [1] is 269 (inactive). For the same compound, the red/green cell ratio (normalised) in assay [2] was 1.3 (inactive) and 0.88 (inactive). In addition, the normalised cell number in assay [2] (setting [9]) is 0.98 and 1.07; in assay [2] (setting [10]) it was 1.28 and 0.94.

Consider `Cn1nnc2c(C(N)=O)ncn2c1=O`, for which, in assay [1], the mean signal is 230 (inactive). Besides, the red/green cell ratio (normalised) in assay [2] was 1.08 (inactive). Further, the normalised cell number came out at 1.03 in assay [2] (setting [9]) and 1.11 in assay [2] (setting [10]). In addition, the remaining activity in assay [3] was 102% (inactive). Also, the outcome in assay [4], in assay [5], in assay [6], in assay [7] and in assay [8] was inactive.

`CCN1CCN(c2cc3c(cc2F)c(=O)c(C(=O)O)cn3C2CC2)CC1`: in assay [1], the mean signal is 280 (inactive). For the same compound, the red/green cell ratio (normalised) in assay [2] was 1.09 (inactive). For the same compound, the normalised cell number was determined as 1.12 in assay [2] (setting [9]) and 1.23 in assay [2] (setting [10]).

As for `Nc1nc(N)nc(-c2cc(Cl)ccc2Cl)n1`, the mean signal in assay [1] was 297 (inactive). Besides, the red/green cell ratio (normalised) in assay [2] was 1.01 (inactive). Further, the values for the normalised cell number in assay [2] (setting [9]) and in assay [2] (setting [10]) were 1.08 and 1.09, respectively. Moreover, the remaining activity in assay [3] is 103% (inactive). Moreover, the compound was classed as inactive in assay [4], in assay [5] and in assay [6].

On to `CC(Oc1c(Cl)cccc1Cl)C1=NCCN1` (stereo unspecified), for which the mean signal in assay [1] is 295 (inactive). Also, the red/green cell ratio (normalised) in assay [2] is 1.37 (inactive). Further, the normalised cell number in assay [2] (setting [9]) was found to be 0.85; in assay [2] (setting [10]), 1.17.

For the compound `CC(=O)NS(=O)(=O)c1ccc(N)cc1`, the mean signal in assay [1] is 275 (inactive). Besides, in assay [2], the red/green cell ratio (normalised) was 1.56 (inactive). Further, the normalised cell number came to 0.84 in assay [2] (setting [9]) and 1.31 in assay [2] (setting [10]).

`Cc1cccc(C)c1NC(=O)C(C)N` (stereo unspecified): the mean signal in assay [1] was 270 (inactive). Moreover, the red/green cell ratio (normalised) in assay [2] was 0.66 (inactive). The normalised cell number in assay [2] (setting [9]) was 1.32; in assay [2] (setting [10]), 0.88.

On to `Nc1ccc(O)c(C(=O)O)c1`, for which the mean signal in assay [1] is 261 (inactive). Also, the red/green cell ratio (normalised) in assay [2] was 1.19 (inactive). The results for the normalised cell number in assay [2] (setting [9]) and in assay [2] (setting [10]) were 1.04 and 1.24, respectively.

Take `COc1ccccc1OCC(O)CN1CCN(CC(=O)Nc2c(C)cccc2C)CC1` (stereo unspecified): the mean signal in assay [1] was 263 (inactive). The red/green cell ratio (normalised) in assay [2] was 0.78 (inactive). For the same compound, the results for the normalised cell number in assay [2] (setting [9]) and in assay [2] (setting [10]) were 1.24 and 0.96, respectively. For the same compound, the call in assay [4], in assay [5], in assay [6], in assay [7] and in assay [8] was inactive.
